# Assay outcomes deposited in PubChem by several laboratories.
# A selection: hits, their analogues and other compounds. The true share with any hit is near 1.9%.
# EP2 modulator: modulators of human EP2 prostaglandin E2 receptor. P43116. EP2-expressing cells, cAMP HTRF FRET, PGE2 co-stimulation. induction, % at 25 µM. actives 0.83% (n = 260,000);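 active = compounds whose cAMP rise, as percent of the full-agonist control response, exceeds 60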;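 note: rat C6 glioma line stably carrying human EP2 under a CMV promoter; the protocol text gives 20 µM as final concentration; 100% = response of wells given 1 µM PGE2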
# PGE2 EP2 inh: inhibitors of human EP2 prostaglandin E2 receptor. P43116. C6 glioma cells expressing human EP2, cAMP TR-FRET; cells stimulated with saturating PGE2. inhibition, % at 25 µM. actives 0.52% (n = 260,000). AID 1422;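 active = percent inhibition above 40 after rounding to a whole number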;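 note: rat C6 glioma host cells with rolipram phosphodiesterase inhibitor present; the protocol text gives 20 µM as final concentration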
# S1P4 antag: antagonists of human S1P4 receptor; O95977; S1P4-expressing cells, antagonist mode, reporter read-out; inhibition, % at 4.98 µM; actives 0.26% (n = 220,000); in the data active = inhibition above about 29%;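 note: 0% = wells stimulated with agonist and 100% = vehicle wells without agonist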
# Target sequence (O95977 whole entry, looked up): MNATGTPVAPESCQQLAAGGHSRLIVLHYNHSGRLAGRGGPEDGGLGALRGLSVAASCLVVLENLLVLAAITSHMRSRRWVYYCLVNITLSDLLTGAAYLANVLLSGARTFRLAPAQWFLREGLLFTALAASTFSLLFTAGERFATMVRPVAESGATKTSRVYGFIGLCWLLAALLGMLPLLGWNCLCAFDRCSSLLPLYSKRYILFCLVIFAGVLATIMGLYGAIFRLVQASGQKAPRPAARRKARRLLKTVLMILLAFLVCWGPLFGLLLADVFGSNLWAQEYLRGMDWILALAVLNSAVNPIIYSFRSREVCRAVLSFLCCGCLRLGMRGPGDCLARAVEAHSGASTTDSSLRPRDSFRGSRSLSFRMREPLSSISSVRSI
# S1P4 agonist: agonists of human S1P4 receptor; actives 0.35% (n = 220,000); S1P4-expressing cell line, agonist reporter assay; activation, % at 4.98 µM; in the data active = activation above about 11%;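 note: 0% = DMSO vehicle and 100% = reference agonist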
# Pf gamet viab: P. falciparum stage V gametocyte viability inhibition; P. falciparum stage V gametocytes, ATP luminescence, 24 h; inhibition, % at 10.9 µM; actives 0.065% (n = 150,000); AID 743093;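 active = inhibition above the mean plus 3 SD of compounds within the control limits, set per campaign, cut at about 38% in these data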;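 note: 0% = DMSO wells and 100% = medium only without gametocytes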
# S1P3 antag-1: antagonists of human S1P3 receptor; Q99500; CHO S1P3 NFAT-BLA reporter, FRET fluorescence, antagonist mode; inhibition, % at 4.98 µM; actives 0.27% (n = 170,000);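 active = inhibition above the plate cutoff, the mean inhibition of test wells on that plate plus 3 SD, cut at about 28% in these data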;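 note: cells challenged with S1P at its EC80 of 0.8 µM; blue over green emission ratio from cleaved BLA substrate after 4 h stimulation; 0% = S1P-stimulated wells and 100% = unstimulated DMSO-only wells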
# S1P3 antag-2: human S1P3 receptor antagonism, confirmation | shares compounds with S1P3 antag-1 | CHO S1P3 NFAT-BLA reporter, FRET, antagonist mode | inhibition, % at 4.98 µM | actives 30% (n = 240) | AID 1429;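 active = inhibition above the hit threshold that was computed for the earlier primary screen, cut at about 30% in these data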;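 note: 0% = S1P-stimulated wells and 100% = unstimulated DMSO-only wells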
# Starred values were filed as active, the others as inactive; nt = no result shown.
SMILES,EP2 modulator,PGE2 EP2 inh,S1P4 antag,S1P4 agonist,Pf gamet viab,S1P3 antag-1,S1P3 antag-2
COc1ccccc1NC(=O)c1cc(Cl)ccc1NC(=O)c1ccco1,30,13,-3,2,11,nt,nt
O=C(COc1ncnc2ccccc12)Nc1nnc(Cc2cccc(F)c2)s1,-37,4,nt,nt,nt,nt,nt
O=C(Cn1ncc(N2CCCC2)c(Cl)c1=O)c1ccc(Cl)cc1,-10,7,-18,1,0,3,nt
O=C(N/N=C/c1ccccc1)c1n[nH]c2c1CCCC2,0,-2,-12,2,9,20,nt
CC1=C(CC[C@H](C)CO)O[C@@H]2C[C@@H]3[C@H]4CC[C@H]5C[C@@H](O)CC[C@]5(C)[C@@H]4CC(=O)[C@@]3(C)[C@H]12,24,65*,nt,nt,nt,nt,nt
COc1cccc(CNC(=O)CCCCCn2c(=S)[nH]c3ccc(N4CCOCC4)cc3c2=O)c1,25,5,-16,1,2,64*,-13
COC(=O)c1sc(NC(=O)c2ccc(Cl)cc2Cl)c(C#N)c1C,-58,18,nt,nt,nt,nt,nt
CCOc1ccc(Cn2c3ccc(OC)cc3c3nc4ccccc4nc32)cc1,18,5,-18,-1,22,4,nt
Cc1cc2cc3c(cc2nc1SCC(=O)c1ccccc1)OCO3,70*,13,nt,nt,nt,nt,nt
Cc1cc(SCC(=O)N/N=C/c2ccc(O)c(O)c2)c(C)cc1Br,-33,50*,0,-4,nt,nt,nt
Cc1ccc2oc(C(=O)N[C@@H](C)Cn3nnc4ccccc43)cc(=O)c2c1,-25,5,nt,nt,nt,nt,nt
Cc1cc(NNC(=O)Nc2cccc(Cl)c2)nc2c1c(C)nn2C,-9,7,10,-1,nt,32*,14
Cc1ccc(NC(=O)C(OC(=O)c2ccc(F)cc2)c2ccccc2)cc1Cl (stereo not drawn),23,7,-4,-1,nt,36*,55*
CCOc1ccc(C(=O)c2cc([N+](=O)[O-])ccc2N2CCOCC2)cc1,0,12,23,-1,-3,33*,19
O=C(O)CC(CC(=O)Nc1ccc(F)c(Cl)c1)c1ccc(Cl)cc1Cl (stereo not drawn),17,13,-14,0,-1,59*,-7
CC[C@@H]1C=C(C)C[C@H](C)C[C@H](OC)[C@H]2O[C@@](O)(C(=O)C(=O)N3CCCC[C@H]3C(=O)O[C@H](/C(C)=C/[C@@H]3CC[C@@H](O)[C@H](OC)C3)[C@H](C)[C@@H](O)CC1=O)[C@H](C)C[C@@H]2OC,-25,18,-4,-7,nt,89*,105*
O=C(c1ccc2c(c1)OCO2)N1CCC(Nc2nc3c(c(=O)[nH]2)CCC3)CC1,-16,8,nt,nt,nt,nt,nt
CCN(C(=O)c1cccc(OC)c1OC)c1nnc(-c2ccc(C)cc2)s1,3,10,nt,nt,nt,nt,nt
CN1CC(c2ccccc2)C2(SC(=S)N(Cc3ccco3)C2=O)C12C(=O)Nc1ccccc12 (stereo not drawn),61*,9,6,1,9,nt,nt
O=C(NC(Nc1nc2ccc([N+](=O)[O-])cc2s1)(C(F)(F)F)C(F)(F)F)c1cccnc1,-6,6,17,1,-4,3,nt
CC(=O)Nc1sc2c(c1C(c1ccccn1)N1CCCC1)CCCC2 (stereo not drawn),20,3,6,0,15,-5,nt
CCN1/C(=C/c2ccc3cc(C)ccc3[n+]2CC)Sc2ccccc21,-71,55*,-34,-2,5,33*,34*
CC(C)=CCc1c(O)cc2oc3c(CC=C(C)C)c(O)c(O)c(CC=C(C)C)c3c(=O)c2c1O,13,26,nt,nt,nt,nt,nt
Cc1c(CCOC(=O)c2cc([N+](=O)[O-])cc([N+](=O)[O-])c2)sc[n+]1CC(=O)c1ccc(Br)cc1,-28,20,-3,-1,-14,38*,-11
Cc1ccccc1NC(=O)/C=C/c1ccc([N+](=O)[O-])s1,-15,6,13,0,nt,36*,42*
COc1ccc(C(CC(=O)c2ccc(C)cc2)Nc2ccc([N+](=O)[O-])cc2)cc1 (stereo not drawn),4,8,7,0,-3,44*,79*
